The text below walks through data of PubChem BioAssay AID2629 (Broad Institute, 2010).

Several values for one entry are separate records, joined by “and”; a condition that tells them apart may be missing. Equal entries are not always repeated. Out of some 320,000 compounds screened, about 1,900 (0.59%) were called active. Only a selection was taken, and actives are over-represented in it overall. Unmarked numbers belong to inactive results. Rule as the data show it: active = inhibition mostly above about 10% (no sharp cut-off); inactive = mostly below about 6.7%.

Sequence of Protein LANA1 (Human herpesvirus 8 type P (isolate GK18)) (Q9QR71 whole entry, looked up): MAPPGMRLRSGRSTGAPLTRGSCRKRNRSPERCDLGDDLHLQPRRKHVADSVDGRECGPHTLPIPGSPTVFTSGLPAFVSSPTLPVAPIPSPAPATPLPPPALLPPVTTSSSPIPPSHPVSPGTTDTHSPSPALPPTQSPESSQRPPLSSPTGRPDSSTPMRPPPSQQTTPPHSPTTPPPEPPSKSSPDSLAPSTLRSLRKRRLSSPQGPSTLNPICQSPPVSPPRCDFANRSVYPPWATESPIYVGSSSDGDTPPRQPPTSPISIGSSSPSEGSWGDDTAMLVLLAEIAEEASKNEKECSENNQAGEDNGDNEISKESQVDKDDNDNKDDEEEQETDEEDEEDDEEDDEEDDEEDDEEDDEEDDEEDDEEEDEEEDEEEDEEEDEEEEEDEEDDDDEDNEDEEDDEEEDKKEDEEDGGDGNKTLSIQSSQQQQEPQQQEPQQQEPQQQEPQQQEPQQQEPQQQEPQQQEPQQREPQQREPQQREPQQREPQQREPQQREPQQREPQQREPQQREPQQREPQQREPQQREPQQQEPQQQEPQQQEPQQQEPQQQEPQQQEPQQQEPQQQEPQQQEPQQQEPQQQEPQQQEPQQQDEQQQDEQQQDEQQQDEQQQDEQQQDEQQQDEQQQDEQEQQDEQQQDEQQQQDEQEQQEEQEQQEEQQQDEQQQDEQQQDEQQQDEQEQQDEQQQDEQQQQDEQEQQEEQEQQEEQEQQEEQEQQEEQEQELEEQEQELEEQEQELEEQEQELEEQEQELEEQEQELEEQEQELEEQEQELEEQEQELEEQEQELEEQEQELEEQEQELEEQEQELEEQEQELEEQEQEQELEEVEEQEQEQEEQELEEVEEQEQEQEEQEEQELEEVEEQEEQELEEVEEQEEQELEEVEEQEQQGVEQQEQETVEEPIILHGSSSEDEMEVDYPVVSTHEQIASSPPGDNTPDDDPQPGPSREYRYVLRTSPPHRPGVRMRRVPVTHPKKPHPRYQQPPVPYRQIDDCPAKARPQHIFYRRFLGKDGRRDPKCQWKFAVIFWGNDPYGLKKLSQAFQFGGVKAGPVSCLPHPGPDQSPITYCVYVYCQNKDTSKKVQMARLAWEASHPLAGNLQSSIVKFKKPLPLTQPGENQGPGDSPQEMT

The test concerns the target Protein LANA1 (Human herpesvirus 8 type P (isolate GK18)) (UniProt Q9QR71). The experiment in a line: blockers of LANA interaction with H2A/H2B – biochemical, FP readout, HTS, primary screen (AID 2629). The conditions noted are these: cell-free LANA-H2A/H2B peptide, fluorescence polarization, stronger effect = higher value, concentration not given here. For orientation: In fluorescence polarisation assays a small probe gives low polarisation when free and higher when bound to something large.
A word on the inhibition: it is the relative decrease from the control value, in per cent. With `CN(c1ccccc1)S(=O)(=O)c1ccc(Cl)c(C(=O)OCC(=O)NCc2ccco2)c1`, the inhibition is -3.84%.

On to `COc1ccc(N2C(=O)c3cccc4cccc(c34)C2=O)nn1`, for which the inhibition was -111%.

For `Cc1nc(C)c2c(c1C(F)(F)F)-c1ccccc1C2(F)F`, the inhibition was 11.7% (active).

In the case of `COc1ccc(C)cc1Nc1nc(C)nc2c1oc1ccccc12`, the inhibition is 3.52%.

Regarding `CC1CCCN(S(=O)(=O)c2ccc(-c3ccc(=O)[nH]n3)o2)C1` (stereo unspecified), the inhibition was 5.98%.

For `CCn1ccnc1CN1CCCC(C(=O)c2ccc3c4c(cccc24)CC3)C1` (stereo unspecified), the inhibition is 25.9% (active).

On to `COc1ccc(C(=O)OCC(=O)NCCCc2ccccc2)cc1OC`, for which the inhibition is -0.725%.

As for `Oc1ccccc1N1CCN(C(=S)NCc2ccccc2)CC1`, the inhibition was 18.4% (active).

Regarding `COc1ccc(C(=O)NC2CC2)cc1OC1CCN(Cc2ccc(SC)cc2)CC1`, the inhibition is 12.2% (active).

As to `O=C(CCc1nc2ccccc2c(=O)[nH]1)OCC(=O)c1cccc(Cl)c1`, the inhibition is -2.71%.

Consider `CCOC(=O)C1(O)CC(C)=NN1C(=O)c1cccc(Br)c1` (stereo unspecified), for which the inhibition is 1.92%.

Take `O=C(c1ccc2c(c1)OCO2)N1CCN(C(=O)c2ccco2)CC1`: the inhibition was -0.585%.

Consider `COc1ccc(C(=O)n2nc(C)c(Br)c2C)cc1OC`, for which the inhibition was 2.73%.

For `O=C(NNC(=O)c1cnccc1C(F)(F)F)c1ccc(Cl)cc1`, the inhibition was 1.78%.

Consider `Nc1ncc(CN2CCCC(C(=O)Nc3ccc(-c4ccco4)cc3)C2)cn1` (stereo unspecified), for which the inhibition is 3.49%.

In the case of `COC(=O)[C@H](C)[C@H]1C[C@]1(C)[C@H](NC(=O)OCc1ccccc1)c1ccccc1`, the inhibition was -3.43%.

As for `COc1ccc(-c2onc3ccc(C(C)=O)cc23)cc1`, the inhibition was 26.3% (active).

With `Cc1ccccc1-n1cc(CNC(=O)CC2C(=O)NCCN2C/C=C/c2ccccc2)cn1` (stereo unspecified), the inhibition was -1.56%.

With `CCNC(=O)c1cccc(NC(=O)C2CC(=O)N(CCc3ccccc3)C2)c1` (stereo unspecified), the inhibition was 75.8% (active).

In the case of `COc1ccc(OC)c(NC(=O)N[C@H](Cc2ccccc2)C(=O)NN)c1`, the inhibition was 1.67%.

With `CC(C)COC(=O)n1c(=O)oc2ccc(S(=O)(=O)N3CCCCC3)cc21`, the inhibition was 2.24%.

As for `O=S(=O)(NC1CCCCC1N1CCC(O)CC1)c1ccc(Cl)cc1` (stereo unspecified), the inhibition is -2.17%.

Regarding `O=C(O)Cc1csc(-c2cccc(Oc3ccccc3)c2)n1`, the inhibition was -3.8% and 4.18%.

Take `COc1ccc(C2N=C(N)N=C(N)N2c2ccccc2)cc1OC` (stereo unspecified): the inhibition was -6.16%.

`CSc1ccc(Cl)c(C(=O)OCC(=O)N2CCNC2=O)c1`: the inhibition was 2.35%.

Turning to `Cc1ccc(C)c(NC(=O)COC(=O)CSc2ccccc2)c1`, the inhibition is -1.08%.

Consider `CCOC(=O)N1CCN(C(=O)Cn2cnc3ccccc3c2=O)CC1`, for which the inhibition was 3%.

For the compound `COc1ccc(C(=O)NCCn2nc(C)cc2C)cc1OC1CCN(C(C)=O)CC1`, the inhibition is 0.74%.

As to `NC(N)=N/N=C/c1ccc(OCc2ccc(Cl)cc2Cl)cc1`, the inhibition was 0.216%.

`COc1cc(NC(=O)COC(=O)c2cnc(C)cn2)c(C)cc1[N+](=O)[O-]`: the inhibition is 0.629%.

As to `Cn1c(SCC(=O)OC2CCCCC2)nnc1-c1ccc(S(=O)(=O)N2CCCC2)cc1`, the inhibition is 5.59%.

`FC(F)(F)c1cnc(Oc2ccccc2-c2nnc(-c3ccc(Cl)cc3)o2)c(Cl)c1`: the inhibition is 0.331%.

`CN(CC(=O)Nc1c(Cl)cccc1Cl)C(=O)CNC(=O)C1CCCCC1`: the inhibition is -5.68%.

For the compound `Cc1ccccc1CN1C(=O)c2ccccc2Sc2ccc(C(=O)NCCCN3CCOCC3)cc21`, the inhibition is 19.6% (active).

As for `CCOC(=O)N1CCN(CC(=O)Nc2ccc(F)cc2)CC1`, the inhibition was -4.74%.

`CCOC(=O)Cn1c(-c2cccnc2Cl)nc2ccccc21`: the inhibition is 6.09%.

For the compound `COC(=O)c1cnc(Nc2cc(C)ccc2OC)c2ccccc12`, the inhibition is -2.27%.

Take `COc1ccc(C(=O)NC2CC2)cc1OC1CCN(Cc2cnn(C)c2)CC1`: the inhibition was 2.53%.

Turning to `CCN1C(=O)C(=O)N(CC(=O)Nc2cc(C)ccc2C)C1=O`, the inhibition was 65.4% (active).

Turning to `COCCNc1ncnc2c1nc1n2CCCC1`, the inhibition was 3%.

As for `Cc1coc2c1c(C)cc1oc(=O)c(CC(=O)NCC(=O)N[C@H](C(=O)O)C(C)C)c(C)c12`, the inhibition is 1.45%.

As to `O=C(O)CC(CC(=O)N1CCOCC1)c1ccccc1` (stereo unspecified), the inhibition was 4.19%.

Regarding `COc1cc(C(=O)Nc2ncccc2C)ccc1OCC(=O)N1CCOCC1`, the inhibition was -0.868%.

For `CCCCc1cc2c(s1)CCCC/C2=N/O`, the inhibition was -0.97%.

For the compound `C=CCC[C@H](Cc1ccc(F)cc1)C(=O)OC[C@@H](Cc1c[nH]c2ccccc12)NC(=O)[C@H](CC=C)CC(=O)N[C@H](CO)Cc1ccccc1`, the inhibition was 145% (active).

`CC(=O)Nc1ccc(S(=O)(=O)NC2(C(F)(F)F)C(=O)Nc3c2c(=O)[nH]c(=O)n3Cc2ccccc2)cc1` (stereo unspecified): the inhibition is -2.71%.

`Cc1occc1-c1nnc(SCC(=O)NC2CCCCC2)o1`: the inhibition was 14.3% (active).

For `CCN(CC)CCOc1ccc2c(c1)C(=NNC(=O)c1ccccn1)c1cc(OCCN(CC)CC)ccc1-2`, the inhibition was -1.56%.

Regarding `O=C1C2(c3ccccc3)CN(CCCO)CC1(c1ccccc1)CN(CCCO)C2`, the inhibition was 1.07%.

Take `Cc1cc2nc3c(=O)n(Cc4ccccc4)c(=O)[nH]c3nc2cc1N`: the inhibition was 27.2% (active).

For the compound `COc1ccc(NC(=O)CC2C(=O)OCC3CCCCN32)cc1Cl` (stereo unspecified), the inhibition is 6.65%.

In the case of `COc1ccc(CCNC(=O)C2CCCN(Cc3nc(-c4cccc(Cl)c4)oc3C)C2)cc1OC` (stereo unspecified), the inhibition was 2.76%.

As to `Cc1ccc(S(=O)(=O)NC[C@H]2O[C@@H](n3cnc4c(N)ncnc43)[C@H](O)[C@@H]2O)s1`, the inhibition is -71.8%.

Regarding `O=C(c1ccc2c(c1)OCO2)N1CCOCC1`, the inhibition is -0.497%.

For `Cc1ccc2c(c1)N(C(=O)CCC(=O)NCc1cccnc1)CCO2`, the inhibition is -4.82%.

As for `Cc1nc(SC(C)C)[nH]c(=O)c1Cc1ccccc1`, the inhibition was 1.02%.

For `CCC(=O)Nc1nnc(S(=O)(=O)N2CCCc3ccccc32)s1`, the inhibition is 3.1%.

`O=C(NCCc1ccc(F)cc1)c1ccc2nccnc2c1`: the inhibition is 7.1%.

Take `CN(Cc1ccccc1)C(=O)C1CCCN(c2ncnc3c2nc2n3CCCCC2)C1` (stereo unspecified): the inhibition is -6.07%.

For the compound `O=C(CS(=O)(=O)c1cn(Cc2ccc(Cl)cc2)c2ccccc12)N1CCOCC1`, the inhibition was 0.389%.

`CCc1c(C)nc2ncnn2c1N1CCC(C(=O)NCc2ccc3c(c2)OCO3)CC1`: the inhibition is 0.84%.

Consider `C=CCC[C@@H](Cc1ccc(F)cc1)C(=O)OC[C@@H](C)NC(=O)[C@H](CC=C)CC(=O)N(CCO)Cc1ccccc1`, for which the inhibition was -1.37%.

In the case of `CCc1ccccc1NC(=O)CN(C)C(=O)c1cc(C2CC2)nn1-c1ccccc1`, the inhibition was -3.11%.

For `COC(=O)Cc1csc(/N=C/c2c(O)n(-c3cccc(C(F)(F)F)c3)c(=O)c3ccccc23)n1`, the inhibition was -3.9%.

For the compound `O=C(CNC(=O)OCc1ccccc1)Oc1cc2oc(=O)cc(-c3ccccc3)c2cc1Cl`, the inhibition is 22.2% (active).

`O=C(CCCOc1ccccc1)NNC(=O)c1ccc(Cl)cc1`: the inhibition is 3.13%.

Regarding `Cc1noc(C)c1COc1ccccc1C(=O)N(C)CC(=O)Nc1cccc(F)c1`, the inhibition was 0.0499%.

Turning to `Cc1ncoc1C(=O)N1CCCC(C(=O)c2ccc3c4c(cccc24)CC3)C1` (stereo unspecified), the inhibition is 1.25%.

Regarding `CCOC(=O)C(NS(=O)(=O)c1ccc(C)cc1)(C(F)(F)F)P(=O)(OCC(C)C)OCC(C)C` (stereo unspecified), the inhibition was -0.856%.

For the compound `O=C(Cc1ccccc1)NC(=S)Nc1ccc(N2CCCCC2)cc1`, the inhibition was 2.3%.

`Cc1nn(C)cc1N1C(=O)c2cccc3c(N)ccc(c23)C1=O`: the inhibition is 101% (active).

Consider `Cc1cccn2c(=O)c(/C=C(\C#N)S(=O)(=O)c3ccc(Cl)cc3)c(N3CCC(C(N)=O)CC3)nc12`, for which the inhibition was -0.0722%.

As to `O=C(CN1CCc2ccccc2C1)Nc1cccc(S(=O)(=O)N2CCOCC2)c1`, the inhibition is 2.86%.

As for `O=C(NCCOc1ccccc1F)Nc1ccc(Br)cc1`, the inhibition is 1.21%.

As to `Cc1ccc(C(=O)COC(=O)CCN2C(=O)C3C4CCC(C4)C3C2=O)cc1C` (stereo unspecified), the inhibition is 0.254%.

Regarding `CCCC1C(c2ccccc2)C(C#N)(C#N)C2(C#N)CC1(N)NC2=O` (stereo unspecified), the inhibition was 182% (active).

Take `CCCn1nc2cc(C(=O)NCc3ccccc3)ccc2c1OCC`: the inhibition was 3.43%.

For the compound `Cc1nnc(NC2=NCCCCC2)o1`, the inhibition is 4.02%.

With `CCCc1nc2c(C)cc(-c3nc4ccccc4n3C)cc2n1Cc1ccc(-c2ccccc2C(=O)O)cc1`, the inhibition is -5.17%.

Take `COC(=O)C(C)n1cnc2c(nnn2-c2ccc(F)cc2)c1=O` (stereo unspecified): the inhibition was -1.75%.

As for `O=C(CSc1nc2ccccc2c(=O)n1CCCO)NC1CC1`, the inhibition is 635% [above what the read-out allows, likely interference] (active).

For the compound `Cc1ccc(NC(=O)C(C)Sc2nnc(C3CC3)n2C2CC2)cc1S(=O)(=O)N1CCOCC1` (stereo unspecified), the inhibition was -1.97%.

Turning to `O=CN1CCN(C(=O)c2ccc3c(c2)OCO3)CC1`, the inhibition was 39.6% (active).

Regarding `COC(=O)c1ccc(CSc2ccc(S(=O)(=O)N3CCCCC3)cn2)cc1`, the inhibition is -0.0946%.

For the compound `COCCCN1C(=O)C(=O)/C(=C(/O)c2ccc3c(c2)CC(C)O3)C1c1cccnc1` (stereo unspecified), the inhibition was -6.56% and -12.2%.

Take `CC(C)NC(=O)Nc1cccc2c1O[C@@H](CN(C)S(=O)(=O)c1ccc(F)cc1)[C@@H](C)CN([C@H](C)CO)C2=O`: the inhibition was -0.984%.
